Source: PubChem BioAssay
Hits are enriched below; roughly 3.6% of the tested compounds scored in any of these assays.
NFkB transloc pot = enhancers of NFkB p65 translocation in HUVEC – imaging, IL-1B stimulus, high-content imaging, primary screen; activation, % at 2 µM; AID 819, 2007; HUVEC IL-1B NFkB p65 nuclear translocation imaging; 0.3% of 94,000 active;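 active = activation above 40%, about the mean plus 3 SD, also judged a hit on visual image review; inconclusive = activation above 40% but not a hit on visual review; inactive = activation not above 40% and no visual hit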;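 note: percent activation is computed from the nuclear over cytoplasmic p65 intensity ratio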
IL1B cytotox = cytotoxicity in IL-1B stimulated HUVEC, primary screen, cytotoxicity control for IL-1B NFkB translocation project, imaging, Hoechst nuclear count, IL-1B stimulus; HUVEC cell count loss; cell count reduction, % at 2 µM; 0.41% of 94,000 active;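 active = cell count reduction more than 3 SD above the screen-wide mean, cut at about 70% in these data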
ERb coact inh = inhibitors of ERβ-SRC1 coactivator interaction, primary screen, biochemical, TR-FRET, ERβ LBD, SRC-1 peptide; Estrogen receptor beta (Homo sapiens), Q92731; 1.3% of 86,000 active; TR-FRET ER-beta LBD / SRC1-Cy5 peptide binding; receptor agonist-loaded with 1 µM estradiol; inhibition, % at 25.6 µM;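 active = compounds whose percent inhibition of the receptor-coactivator binding signal exceeds about 50% in the single-dose screen, limit read from the data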
Target sequence (Q92731 whole entry, looked up, the tested form may be a part): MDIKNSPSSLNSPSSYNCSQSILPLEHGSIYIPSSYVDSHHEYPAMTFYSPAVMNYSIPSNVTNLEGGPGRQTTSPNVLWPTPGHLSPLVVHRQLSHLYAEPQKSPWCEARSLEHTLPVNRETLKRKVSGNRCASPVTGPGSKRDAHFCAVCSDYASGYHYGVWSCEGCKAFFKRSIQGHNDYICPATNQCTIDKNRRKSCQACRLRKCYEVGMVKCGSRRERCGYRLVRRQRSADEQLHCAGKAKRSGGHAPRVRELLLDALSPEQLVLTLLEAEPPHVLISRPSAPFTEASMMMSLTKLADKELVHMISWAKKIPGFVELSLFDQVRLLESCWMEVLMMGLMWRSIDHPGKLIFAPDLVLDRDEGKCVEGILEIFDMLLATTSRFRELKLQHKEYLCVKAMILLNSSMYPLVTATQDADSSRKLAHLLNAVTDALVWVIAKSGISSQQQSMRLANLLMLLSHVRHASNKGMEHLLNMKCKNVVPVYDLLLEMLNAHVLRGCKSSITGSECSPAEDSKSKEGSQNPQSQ
IL1B NFkB inh = inhibitors of IL-1B driven NFkB p65 nuclear import, primary screen, imaging, HUVEC, IL-1B stimulus, high-content imaging | HUVEC IL-1B NFkB p65 nuclear translocation imaging | inhibition, % at 2 µM | 0.43% of 94,000 active | AID 796, 2007;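 active = inhibition above about 30% together with a positive call from visual inspection of the well image, limit read from the data; inconclusive = inhibition above a set limit but visual check negative; inactive = inhibition not above a set limit, visual check negative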;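 note: nuclear over cytoplasmic p65 intensity ratio measured by imaging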
ERa SRC1 pot = enhancers of ERα–SRC-1 coactivator binding, primary screen, biochemical, TR-FRET, ERα LBD, low estradiol; Estrogen receptor (Homo sapiens), P03372; TR-FRET ERalpha-LBD/SRC-Cy5 coactivator binding, 2 h; 100 = basal binding, no effect; coactivator binding (% of control), % at 25.6 µM; 1.3% of 86,000 active; AID 639, 2007; in the data active = activity above about 200%;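 note: binding measured in presence of low estradiol as agonist stimulus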
ERa coact inh = ERα–SRC-1 coactivator interaction inhibitors, primary screen, biochemical, TR-FRET, ERα LBD, estradiol-bound | Estrogen receptor (Homo sapiens), P03372 | TR-FRET ER-alpha LBD / SRC-1 peptide | inhibition, % at 25.6 µM | 1.7% of 86,000 active | AID 629, 2007; in the data active = inhibition above about 50%
Large screens that a line does not name were inactive; [ ] = another dose, or the depositor's remark.

COc1ccc(C=O)cc1COc1ccc(Cl)cc1[N+](=O)[O-]	none (no result: ERb coact inh, ERa SRC1 pot, ERa coact inh)
Cc1ncsc1CCSc1nc2ccccc2c(=O)n1C	IL1B cytotox 80 (no result: ERb coact inh, ERa SRC1 pot, ERa coact inh)
COCCNC(=O)COC(=O)/C=C/c1c(C)nn(Cc2ccc(Cl)cc2Cl)c1Cl	none
Cc1cccc2sc(NC(=O)C3CCCO3)nc12 (stereo unspecified)	none
Cc1c(C(=O)N2CCN(Cc3ccccc3)CC2)sc2ncnc(N3CCOCC3)c12	none (no result: NFkB transloc pot, IL1B cytotox, IL1B NFkB inh)
COCCN=C1Sc2nc3ccc(C)cc3cc2CN1Cc1ccco1	none (no result: ERb coact inh, ERa SRC1 pot, ERa coact inh)
COCCOC(=O)c1c(C)oc2ccc(NS(=O)(=O)c3ccccc3)cc12	none
CCCCCCC1/C(=N/O)CCC1C(=O)OC (stereo unspecified)	none
CCc1ccccc1NC(=O)c1cnc2scc(C)n2c1=O	ERa SRC1 pot 216.0[fluorescence artefact?]
O=C(COC(=O)CC1CCCC1)Nc1cc2c(cc1Cl)C(=O)c1ccccc1C2=O	ERa coact inh 51.9
Cc1noc(C)c1S(=O)(=O)NCCN1CCN(c2ccccc2)CC1	IL1B NFkB inh 31.2
COc1cccc(-c2cc(C(=O)NCc3ccc(Cl)cc3)no2)c1	ERa coact inh 70[fluorescence artefact?]
CN(CCOc1ccc(Cl)cc1)c1ccc(S(=O)(=O)N2CCCCC2)cn1	ERa SRC1 pot 235.7[fluorescence artefact?]
O=C(CCCn1c(=S)[nH]c2ccccc2c1=O)N1CCN(c2cccc(Cl)c2)CC1	ERb coact inh 54.2[fluorescence artefact?], ERa coact inh 91.7
CN(CC(=O)O/N=C(\N)c1ccc([N+](=O)[O-])cc1)S(=O)(=O)c1ccccc1	NFkB transloc pot 50
Cc1ccc(NC(=O)c2cc(-n3cnnc3)ccc2Cl)cc1	none
CNc1nnc(-c2ccc(N(C)C)cc2)s1	none
C=CCn1c(SCC(=O)c2ccc(O)c(O)c2)nnc1-c1ccccc1OC	none
CCc1ccc(C2CC(c3ccccc3)Nc3nc(N)nn32)cc1 (stereo unspecified)	none (no result: NFkB transloc pot, IL1B cytotox, IL1B NFkB inh)
O=C(Nc1ccccc1)N(Cc1ccc(Cl)cc1)CC(O)C(F)(F)F (stereo unspecified)	none (no result: ERb coact inh, ERa SRC1 pot, ERa coact inh)
CCc1nc(Nc2ccc3c(c2)OCCO3)c2oc3ccccc3c2n1	none
CCn1c(SCC(=O)c2ccc(O)c(O)c2)nnc1-c1ccccc1OC	NFkB transloc pot inconclusive, ERb coact inh 54
CCOc1ccc(NS(=O)(=O)c2ccc3[nH]cc(C(=O)NCC4CCCO4)c(=O)c3c2)cc1 (stereo unspecified)	none
COC(=O)c1ccc2c(c1)N(Cc1nc(-c3cccc(C)c3)oc1C)C(=O)C1CCCN21 (stereo unspecified)	ERa coact inh 59
CCOC(=O)C1=C(N)n2c(s/c(=C\c3cccnc3)c2=O)=C(C(=O)OC)C1c1cccnc1 (stereo unspecified)	ERa SRC1 pot 266.4[fluorescence artefact?], ERa coact inh 72.4[fluorescence artefact?]
Cc1cccc(-c2nc(CN3CCCC(C(=O)NC4CCCCCC4)C3)c(C)o2)c1 (stereo unspecified)	none
CCOC(=O)C(Sc1nn(C)c(=S)s1)C(C)=O (stereo unspecified)	none
N#CC(C(=O)O)=C1CCCC1	none
COc1ccccc1N(CC(=O)Nc1cc(C)on1)S(=O)(=O)c1cccs1	none (no result: NFkB transloc pot, IL1B cytotox, IL1B NFkB inh)
CC(=O)N(Cc1cc2cc(C)c(C)cc2n2nnnc12)CC1COCCO1 (stereo unspecified)	none
Cc1sc2ncn(CC(=O)NCCc3ccccc3)c(=O)c2c1C	none
CC1(C)Cc2nc3sc4c(SCC(=O)NCc5ccccc5)ncnc4c3cc2CO1	ERa SRC1 pot 431[fluorescence artefact?]
Cc1ccc(NC(=O)Cc2nc(CSc3nnc(-c4ccc5c(c4)OCO5)o3)cs2)cc1	none
O=C1C(Cl)=C(Nc2ccccc2O)C(=O)N1c1ccccc1	ERa coact inh 54[fluorescence artefact?]
Cn1nnnc1SCC(=O)N(C1CCCCC1)C1CCCCC1	ERb coact inh 51[fluorescence artefact?]
COc1ccc(OCC(=O)Nc2cc(-c3nn(C)c(=O)c4ccccc34)ccc2OC)cc1	ERa SRC1 pot 677.0[fluorescence artefact?] (no result: NFkB transloc pot, IL1B cytotox, IL1B NFkB inh)
O=C(CSc1nc(C2CC2)nc2ccccc12)N1c2ccccc2Sc2ccc(C(F)(F)F)cc21	none (no result: ERb coact inh, ERa SRC1 pot, ERa coact inh)
O=C(c1cnccn1)N1CCc2ccccc21	ERb coact inh 97[fluorescence artefact?], ERa coact inh 79[fluorescence artefact?] (no result: NFkB transloc pot, IL1B cytotox, IL1B NFkB inh)
O=S1(=O)C=C(Sc2nc3cc(Cl)ccc3o2)c2ccccc21	IL1B NFkB inh 55.5 (no result: ERb coact inh, ERa SRC1 pot, ERa coact inh)
COc1cc(C(=O)Nc2cc(-c3nc4cc(C)ccc4o3)ccc2C)cc(OC)c1OC	ERb coact inh 59.6[fluorescence artefact?], ERa coact inh 74.2[fluorescence artefact?]
Cc1cc(NC(=O)CN2CC3CC(C2)c2cccc(=O)n2C3)nc2c1c(=O)oc1ccccc12 (stereo unspecified)	ERb coact inh 57.6, ERa coact inh 61.3[fluorescence artefact?] (no result: NFkB transloc pot, IL1B cytotox, IL1B NFkB inh)
Cc1c(=O)n(OCc2ccccc2F)c2ccccc2[n+]1[O-]	none
Nc1ccc2nc(-c3ccccn3)[nH]c2c1	ERb coact inh 76.2[fluorescence artefact?], ERa coact inh 96.5[fluorescence artefact?]
COC(=O)c1sc(NC(=O)c2cnccn2)c(C(=O)OC)c1C	ERa coact inh 52
C=CCSc1nnc2nc3c(nn12)c1cc(C)ccc1n3CC=C	none
COc1ccc(OCCC(=O)N2CCCCC2)cc1	IL1B cytotox 87.4, IL1B NFkB inh 87.6
CCn1c(=NC(=O)CN2C(=O)CCC2=O)sc2c(OC)ccc(OC)c21	none (no result: ERb coact inh, ERa SRC1 pot, ERa coact inh)
Cc1ccc(Nc2cc(C)nn2-c2nc(C)cc(=O)[nH]2)cc1	IL1B NFkB inh 77.9
COCCn1c(C)cc(C(=O)CSc2nnc(C)s2)c1C	none (no result: NFkB transloc pot, IL1B cytotox, IL1B NFkB inh)
CCOC(=O)c1c(OCC)[nH]c2c1cc(O)c1ccccc12	ERb coact inh 99[fluorescence artefact?], ERa coact inh 97[fluorescence artefact?]
CC(=O)NCCn1c(SCC(=O)NCCC(C)C)nc2ccccc2c1=O	IL1B NFkB inh 99.3
N#CC(C(=O)Nc1ccccc1)=C1CCCCC1	ERb coact inh 74 (no result: NFkB transloc pot, IL1B cytotox, IL1B NFkB inh)
CSc1cccc(NC(=O)CN(c2cc(C)ccc2C)S(C)(=O)=O)c1	none
Cc1nc2ccccc2nc1N1CCC(C)CC1	none
CC(C)c1ccc(CNc2ccc(N3CCOCC3)cc2)cc1	ERa SRC1 pot 529.6[fluorescence artefact?]
O=C(COC(=O)c1cccc(S(=O)(=O)N2CCc3ccccc3C2)c1)NCc1ccco1	ERb coact inh 53.0, ERa coact inh 64.9 (no result: NFkB transloc pot, IL1B cytotox, IL1B NFkB inh)
CCCCCC(=O)NNC(=O)c1ccc(-c2ccccc2)cc1	none (no result: ERb coact inh, ERa SRC1 pot, ERa coact inh)
CC1CC(C)(C)NC(C)c2ccccc21 (stereo unspecified)	none
Oc1ccc(N=Cc2ccc(O)c(O)c2)cc1	none (no result: ERb coact inh, ERa SRC1 pot, ERa coact inh)
CCN(CC)S(=O)(=O)c1cccc(C(=O)Nc2nc3cc4c(cc3s2)OCCO4)c1	none (no result: NFkB transloc pot, IL1B cytotox, IL1B NFkB inh)
